# The full list was thinned out, with the strongest signals kept by preference.
# System: Gal(a1-2)Gal
# Assay: glycan array binding signal (z-score within array); higher = stronger binding
# Settings: glycan notation: IUPAC condensed, linker removed
# Summary of the method: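 Glycan array data were curated from 3228 arrays in the Consortium for Functional Glycomics database and kept only where the protein sequence was available. Glycan names were converted to IUPAC-condensed notation, and columns mapping to the same glycan were averaged. The binding signal is a within-array Z-score, averaged across arrays of the same protein sequence at different concentrations or buffers and across linkers. Negative Z-scores can be read as non-binding.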
# Chain of Aggrecan (Rattus norvegicus), NP_071526 (chain, as listed by the source): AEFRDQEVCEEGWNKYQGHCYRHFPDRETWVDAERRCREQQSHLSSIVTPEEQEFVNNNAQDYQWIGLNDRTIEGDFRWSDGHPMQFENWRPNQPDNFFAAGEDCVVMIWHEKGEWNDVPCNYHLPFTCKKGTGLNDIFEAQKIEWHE
# Chain of CHI3L1 (Homo sapiens), P36222 (P36222 whole entry): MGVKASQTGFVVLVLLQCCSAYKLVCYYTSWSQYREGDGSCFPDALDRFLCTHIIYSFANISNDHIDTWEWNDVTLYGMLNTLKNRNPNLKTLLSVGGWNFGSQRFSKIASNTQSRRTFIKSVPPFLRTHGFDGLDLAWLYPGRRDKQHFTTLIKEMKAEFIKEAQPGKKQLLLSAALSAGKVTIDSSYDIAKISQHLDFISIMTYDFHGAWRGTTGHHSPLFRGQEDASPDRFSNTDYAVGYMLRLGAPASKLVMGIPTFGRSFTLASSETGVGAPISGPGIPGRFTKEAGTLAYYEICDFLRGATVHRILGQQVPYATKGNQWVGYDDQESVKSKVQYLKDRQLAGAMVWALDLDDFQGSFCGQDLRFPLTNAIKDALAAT
# Chain of Regenerating Gene IV (Homo sapiens), Q9BYZ8 (Q9BYZ8 whole entry, looked up): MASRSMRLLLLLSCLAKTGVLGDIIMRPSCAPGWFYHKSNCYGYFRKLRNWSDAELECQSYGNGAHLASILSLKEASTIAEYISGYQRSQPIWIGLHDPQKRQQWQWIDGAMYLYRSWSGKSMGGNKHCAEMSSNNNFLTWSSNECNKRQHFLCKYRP
row,Substance,glycan array binding signal (z-score)
1,"Aggrecan (Rattus norvegicus), NP_071526",-0.066
2,"CHI3L1 (Homo sapiens), P36222",-0.025
3,"Regenerating Gene IV (Homo sapiens), Q9BYZ8",6.89
